# Source: PubChem BioAssay
# A selection: hits, their analogues and other compounds. The true share with any hit is near 19%.
# SW480 rerep – DNA re-replication induction in SW480 cells; SW480 DNA re-replication, Hoechst DNA content imaging, 48 h; Potency, µM (titrated, usually from 46.1 µM), for inactives: top-dose re-replication activation, usual class: activators; 340,000 tested, 1.8% active; note: potency is the fitted concentration of half-maximal effect; % of control where 0% means no effect; nearly all actives have a fitted effect of over 55% in size
#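 Hoechst fluorescence of nuclei (405 nm excitation, 500-530 nm emission) measured by plate-scanning imager after 48 hr compound exposure at 37 C; re-replication scored as increased number of nuclei with elevated intensity.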
# MCF10A rereplic – DNA re-replication induction in MCF 10a cells. MCF 10A DNA re-replication, Hoechst nuclear intensity, 48 h. 350,000 tested, 2.9% active. Potency, µM (titrated, usually from 46.1 µM), for the others: at the top dose activity, positive = re-replication, hits mostly activators; note: potency is the fitted concentration of half-maximal effect; % of control where 0% means no effect; nearly all actives have a fitted effect of over 50% in size
# IL1B secr inh – inflammasome signaling inhibition, IL-1 beta readout | activity change, % at 57.5 µM | THP-1 LPS/ATP IL-1B secretion, AlphaLISA, 16 h; hits give low values | 360,000 tested, 4.7% active; in the data active = activity change below about -50%; inconclusive = mostly about -30% to -49%; note: % is set by controls: 0 for no effect and ±100 for the full control effect
#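 Secreted IL-1B measured by AlphaLISA bead assay after 16 h compound exposure of THP-1 cells; compounds (final up to 57.5 uM) added 1 h before LPS (250 ng/mL) and ATP (1.25 mM) stimulation; lower signal means less secretion.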
# TDP1 cell noCPT – qHTS for Inhibitors of human tyrosyl-DNA phosphodiesterase 1 (TDP1): qHTS in cells in absence of CPT; 420,000 tested, 15% active; AID 686978, 2013; Potency, µM (titrated, usually from 46.2 µM), inactives show top-dose activity change, negative = growth inhibition, actives largely listed as inhibitors; DT40 Tdp1-/- hTDP1 cells, no CPT, ATP luminescence, 48 h; note: potency is the fitted concentration of half-maximal effect; % is set by controls: 0 for no effect and ±100 for the full control effect; nearly all actives have a fitted effect of over 55% in size
#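 DT40 Tdp1-/-;hTDP1 cells, no CPT (DMSO vehicle only), 400 cells/well; compounds pin-transferred; ≥48 hr, 37 °C; CellTiter-Glo 30 min RT dark, luminescence read.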
# BCR signal inh – chronic active BCR signaling inhibition | ABC-DLBCL IkBa-CBG/CBR reporter, luminescence ratio, 4 h | Potency, µM (titrated, usually from 46.1 µM), for inactives: at the highest dose activity change, negative = inhibition, most hits filed as inhibitors | AID 493014 | 340,000 tested, 0.05% active; active = well fitted inhibition curve with a large enough effect in the signal ratio, with a control signal flat, not every such curve was filed as active; inconclusive = small, poorly fitted or top-dose-only effect, or effect the other way, or a change in a side signal; the % refers to the signal ratio;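 note: potency is the fitted concentration of half-maximal effect; plate controls were basal doxycycline-induced cells for no effect and cells given 10 µM MG132 for full effect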
#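 Doxycycline induced both beetle luciferases in TMD8 lymphoma cells; IKK-driven degradation limits the IkappaBalpha-fused green signal, while red luminescence normalises for cell number and nonspecific effects. Compounds tested up to 46 uM, 4 hrs.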
# DT40 TDP1 CPT – DT40-hTDP1 cell growth loss with CPT | Potency, µM (titrated, usually from 46.2 µM), for the others: at the top dose activity change, negative = growth inhibition, actives largely listed as inhibitors | 420,000 tested, 12% active | chicken DT40 Tdp1-/-;hTDP1 cells + 20 nM CPT, ATP luminescence, 48 h; note: potency is the fitted concentration of half-maximal effect; % is set by controls: 0 for no effect and ±100 for the full control effect; nearly all actives have a fitted effect of over 55% in size
#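 Chicken DT40 Tdp1-/- cells complemented with human TDP1, 400 cells/well, exposed to compounds plus 20 nM camptothecin for at least 48 h at 37 C; viability read as ATP content by CellTiter-Glo luminescence.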
# * = called active by the depositor; ? = inconclusive; nt = not tested or not shown; ! = repeats disagree. Unless noted, calls come from the whole dose curve; as a rule, active = well fitted curve in the direction sought with a large enough effect; inconclusive = small, poorly fitted or top-dose-only effect, or another doubt; inactive = no such curve, though single readings can be large; an effect the other way counts as inactive or inconclusive.
SMILES,SW480 rerep,MCF10A rereplic,IL1B secr inh,TDP1 cell noCPT,BCR signal inh,DT40 TDP1 CPT
CCCn1nc(C(=O)Nc2ccc(-n3cnnn3)cc2)c2ccccc2c1=O,-4.8%,1.9%,-13.5,11.6µM*,5.0%,?
O=C(Cc1cccc(NC(=O)C2CCCN(C(=O)C3CCCC3)C2)c1)Nc1ccc(C(=O)N2CCCCC2)cc1 (centres undefined),1.0%,-1.6%,23.5,?,nt,?
Cc1ccc2c(c1)/C(=C/c1ccccc1F)C(=O)N2,-12.1%,5.6%,-5.0,?,?,?
CC(C)c1nc2sc3c(SCC(=O)NCc4ccco4)ncnc3c2c2c1CCC2,1.8%,14.6µM*,-10.2,16.4µM*,3.1%,?
Cc1ccc(NC(=O)c2sc3ncn(Cc4cccc(F)c4)c(=O)c3c2C)c(Br)c1,nt,nt,nt,-23.7%,?,-11.6%
CCCCCNC(=O)C1C(=O)Nc2ccccc2C(=O)N1c1ccc(OC)cc1 (centres undefined),nt,nt,-14.1,?,nt,?
C(=N\Nc1ncnc2nc[nH]c12)/c1cccs1,-9.6%,5.1%,-73.8*,1.9%,?,1.8%
Cc1ccccc1OCC(=O)NC(=S)Nc1ccc2c3c(cccc13)CC2,-17.1%,?,-1.8,18.4µM*,-0.1%,18.4µM*
CCOc1ccc(NC(=S)N(CCc2c(C)[nH]c3ccc(C)cc23)Cc2ccncc2)cc1,?,?,0.0,?,-5.0%,?
O=C(CSc1ncnc2sc3c(c12)CCCCC3)NCc1ccco1,?,3.98µM*,-0.2,9.2µM*,?,9.2µM*
COCCC(=O)N1CCC(Oc2ccc(C(=O)NCCn3cccn3)cc2)CC1,-2.3%,12.5%,11.3,3.3%,-2.1%,10.9%
Nc1cc(N)nc(SCC(=O)NC2CCCCCCC2)n1,-2.1%,0.5%,1.0,17.1%,-8.3%,-2.4%
CC(C)c1ccc2c(c1)C(N1CCN(C)CC1)Cc1cccnc1S2 (centres undefined),?,?,?,-93.0%,nt,?
CCCCCNC(=O)C(c1cc2ccccc2o1)n1c(=O)c(-c2ccco2)nc2ccccc21 (centres undefined),nt,nt,33.7,16.4µM*,nt,?
CN(C)S(=O)(=O)c1ccc(C(=O)NCc2nnc(SCC(=O)NCc3ccco3)o2)cc1,0.2%,-1.6%,0.0,-6.5%,1.7%,2.0%
COc1ccc(-c2nc(SCC(=O)NCc3ccccc3Cl)n[nH]2)cc1,nt,nt,nt,7.31µM*,nt,5.8µM*
CCc1ccc(-c2csc(NC(=O)C3CCCO3)c2C(=O)OC(C)C)cc1 (centres undefined),?,25.9µM*,9.3,?,15.7%,?
Cc1cc(C)nc(NNS(=O)(=O)c2ccc(Cl)cc2)n1,-0.6%,22.5%,8.5,-9.8%,-13.9%,?
c1ccc(-c2nccc3ccccc23)cc1,-15.2%,-10.8%,24.9,2.6%,nt,-4.3%
CCNc1nc(C#N)nc(NCC)n1,nt,nt,nt,-17.7%,nt,6.4%
CCOc1ccc(C(=O)Nc2cc(-c3ccccc3)no2)cc1,nt,nt,nt,-26.7%,nt,-26.1%
COc1cc(C(=O)OCC(=O)Nc2ccccc2)cc2c1OCCO2,nt,nt,-10.3,?,nt,?
COc1ccc(CN2CCN(CCc3ccccc3)C(CCO)C2)cc1Cn1cncn1 (centres undefined),2.8%,0.5%,-3.6,-13.6%,?,-15.4%
O=C(Nc1ccccc1)C(=O)Nc1ccc2c(c1)N(C(=O)C1CC1)CCC2,?,?,-12.4,23.1µM*,?,20.6µM*
CC1(c2cccc(Br)c2)NC(=O)N(CC(=O)c2ccc3c(c2)OCO3)C1=O (centres undefined),nt,nt,-17.0,-18.4%,nt,-22.1%
SMILES,SW480 rerep,MCF10A rereplic,IL1B secr inh,TDP1 cell noCPT,BCR signal inh,DT40 TDP1 CPT
c1ccc(-c2sc3ccccc3c2-c2ccc(OCCN3CCOCC3)cc2)cc1,-6.3%,?,0.2,?,1.1%,-27.7%
c1ccc(CN(Cc2cccs2)C(c2cccs2)c2nnnn2C2CCCC2)cc1 (centres undefined),6.6%,17.5%,-5.6,18.4µM*,?,?
COc1cccc2cc(-c3cc(=O)oc4cc(C)c(OCC(C)=O)cc34)oc12,6.51µM*,19.8%,39.0,-26.8%,-5.5%,?
O=C(Nc1c2c(nn1-c1ccc([N+](=O)[O-])cc1)CS(=O)(=O)C2)c1ccco1,-6.0%,1.1%,9.9,11.6%,-6.0%,-1.8%
CC(=O)c1sc(NCCOc2ccc(C)cc2)nc1C,-3.2%,5.8%,35.6,14.6µM*,?,?
O=C1c2ccccc2C(=O)c2c1ccc1c(=O)n(C3CCCCC3)[nH]c21,?,?,-11.5,23.1µM*,?,?
COc1ccc(NC(=O)CC2C(=O)N(c3ccc(F)cc3)C(=O)N2Cc2ccc3c(c2)OCO3)cc1 (centres undefined),nt,nt,nt,?,nt,-18.2%
Cc1ccc(S(=O)(=O)NCC2CCC(C(=O)N3CCN(C)CC3)CC2)cc1 (centres undefined),?,18.4µM*,20.3,?,1.8%,-28.2%
CC(Oc1ccc(Cl)cc1)C(=O)Nc1sccc1C(N)=O (centres undefined),2.5%,22.6%,-62.4*,16.4µM*,17.5%,?
CC(O)(c1ccc(Cl)cc1)C(c1ccccc1)c1ccccn1 (centres undefined),0.2%,6.5%,-2.0,-0.9%,nt,-9.8%
